{
  "source": "PubChem BioAssay (Tox21)",
  "note": "Results filed as inconclusive are left out. Unmarked numbers belong to inactive results. Active and inactive are the calls of the source. The call rests on the fitted dose curve; in most records, active means well fitted inhibition curve with a large enough effect in the repeat runs; inconclusive means weak or mixed curves; inactive means flat fitted curve, though single readings scatter. Where a SMILES comes first, the peptide text is derived from it. On the % scale 0 is the no-effect control and ±100 the full control effect; potency means the concentration at half of the fitted maximal effect.",
  "data": [
    {"experiment": "qHTS assay to identify small molecule HDAC inhibitors (AID 1259364); further: nearly all actives have a fitted effect of over 45% in size; on activity change, negative = inhibition: top concentration of the series differs between compounds", "details": "HCT-116 HDAC-Glo I/II luminescence, 2 h; series mostly up to 92.4 µM; activity change, negative = inhibition: at the top concentration", "description": "U.S. Tox21 Program National Center for Advancing Translational Sciences [NCATS] NIH Chemical Genomics Center [NCGC] U.S. Environmental Protection Agency [EPA] National Institutes of Environmental Health Sciences [NIEHS] National Toxicology Program [NTP] U.S. Food and Drug Administration [FDA] Tox21 Assay Overview: Histone deacetylases (HDACs) are a group of epigenetic enzymes that regulate gene expression by histone deacetylation. HDACs are capable of introducing epigenetic modifications and such aberrations contribute to the onset and progression of several human diseases, thus making HDACs a popular therapeutic target. For identifying endogenous class I/II HDAC inhibitors a homogenous, luminogenic HDAC I/II cell based assay was used to measure the relative activity of class I and II HDACs from cells. Wild type HCT-116 cells were used to screen Tox21 libraries for identifying class I/II HDAC inhibitors.\nTox21 Assay Protocol Summary: HCT-116 cells were dispensed at 1,500 per well in 5uL of culture medium into white solid bottom 1536-well plates (Greiner Bio-One, Monroe, NC) using a Multidrop Combi (Thermo Scientific, Waltham, MA) dispenser. The assay plates were incubated at 37 C and 5% CO2 for an overnight, and then 23nL of compounds dissolved in DMSO and positive control were transferred using a Pintool station (Wako, San Diego, CA). The assay plates were incubated at 37C and 5% CO2 for 2hr. After compound treatment, 4uL of HDAC-Glo reagent (Promega Corporation, Madison, WI) was added to each well of the assay plates using Flying Reagent Dispenser (FRD, Aurora Discovery, San Diego, CA) and incubated the assay plates at room temperature for 30min. The luminescence signal was quantified using a ViewLux plate reader (Perkin Elmer, Shelton, CT).", "values": [
      {"molecule": "O=NN(CCCl)C(=O)NC1CCCCC1", "activity change, negative = inhibition": "-0.124% [at 42.5 µM]"},
      {"molecule": "CCO", "activity change, negative = inhibition": "7.19%"},
      {"molecule": "CC(=O)N[C@@H](CO)C(=O)N[C@@H](CC(=O)O)C(=O)N[C@@H](CCCCN)C(=O)N1CCC[C@H]1C(=O)O", "note": "(Ac-SDKP-OH)", "activity change, negative = inhibition": "6.93% [at 42.5 µM]"},
      {"molecule": "CN(C)CCOC(=O)C(c1ccccc1)C1(O)CCCC1", "note": "(stereo not given)", "activity change, negative = inhibition": "-5.51% [at 42.5 µM]"},
      {"molecule": "CCCC(=O)OCCC(C)CCC=C(C)C", "note": "(stereo not given)", "activity change, negative = inhibition": "-4.33%"},
      {"molecule": "C=C(C)[C@@H]1CC=C(C)CC1", "activity change, negative = inhibition": "0.34%"},
      {"molecule": "O=C(O)c1cc2ccccc2nc1C(=O)O", "activity change, negative = inhibition": "-0.325%"},
      {"molecule": "CCC/C=C(\\C=O)CC", "activity change, negative = inhibition": "2.01%"},
      {"molecule": "OC1OCCOC1O", "note": "(stereo not given)", "activity change, negative = inhibition": "2.03%"},
      {"molecule": "CCC(C)C(=O)OCCc1ccccc1", "note": "(stereo not given)", "activity change, negative = inhibition": "1.64%"},
      {"molecule": "COC(C)(OC)OC", "activity change, negative = inhibition": "1.48%"},
      {"molecule": "CC(=O)O[Si](C)(OC(C)=O)OC(C)=O", "activity change, negative = inhibition": "2.59%"},
      {"molecule": "CO/N=C(/C(=O)N[C@@H]1C(=O)N2C(C(=O)[O-])=C(C[n+]3ccn4ncccc43)CS[C@H]12)c1nsc(N)n1", "activity change, negative = inhibition": "-1.94% [at 42.5 µM]"},
      {"molecule": "CCCC(=O)Nc1ccc(OCC(O)CNC(C)C)c(C(C)=O)c1", "note": "(stereo not given)", "activity change, negative = inhibition": "-0.15% [at 42.5 µM]"},
      {"molecule": "CC(C)COC(=O)c1ccccc1", "activity change, negative = inhibition": "-1.52%"},
      {"molecule": "CCCCCCCCCOC(=O)CCCCC(=O)OCCCCCCC", "activity change, negative = inhibition": "-3.11%"},
      {"molecule": "C=CCN1C[C@H](C(=O)N(CCCN(C)C)C(=O)NCC)C[C@@H]2c3cccc4[nH]cc(c34)C[C@H]21", "activity change, negative = inhibition": "2.01% [at 42.5 µM]"},
      {"molecule": "CC(=O)CC(=O)Nc1ccc(C)cc1C", "activity change, negative = inhibition": "0.0074%"},
      {"molecule": "CCC(C)C(C)=O", "note": "(stereo not given)", "activity change, negative = inhibition": "-3.41%"},
      {"molecule": "O=C[O][Al]([O]C=O)[O]C=O", "activity change, negative = inhibition": "10.1%"},
      {"molecule": "CCCCOC(=O)[C@H](C)O", "activity change, negative = inhibition": "-8.7%"},
      {"molecule": "Nc1nnnn1-c1ccccc1", "activity change, negative = inhibition": "-0.983% [at 42.5 µM]"},
      {"molecule": "COc1cc2c(cc1OC)C(=O)C(CC1CCN(Cc3ccccc3)CC1)C2", "note": "(stereo not given)", "activity change, negative = inhibition": "0.674% [at 42.5 µM]"},
      {"molecule": "Cn1c(=O)c2c(ncn2CCO)n(C)c1=O", "activity change, negative = inhibition": "-2.15% [at 42.5 µM]"},
      {"molecule": "CCCCCCCCCCCCCBr", "activity change, negative = inhibition": "5.21%"},
      {"molecule": "CCC[C@@H]1C[C@@H](C(=O)N[C@@H]([C@H]2O[C@H](SC)[C@H](O)[C@@H](O)[C@H]2O)[C@@H](C)O)N(C)C1", "activity change, negative = inhibition": "-0.0162% [at 42.5 µM]"},
      {"molecule": "Cn1nnc2c(C(N)=O)ncn2c1=O", "activity change, negative = inhibition": "8.8% [at 42.5 µM]"},
      {"molecule": "O=C(CCCl)NCCc1ccccc1", "activity change, negative = inhibition": "-2.83% [at 42.5 µM]"},
      {"molecule": "Cc1c(Cl)cccc1Cl", "activity change, negative = inhibition": "0.923%"},
      {"molecule": "CC1OCCC1=O", "note": "(stereo not given)", "activity change, negative = inhibition": "-0.132%"},
      {"molecule": "COc1c2occc2c(OC)c2c(=O)cc(C)oc12", "activity change, negative = inhibition": "4.47% [at 42.5 µM]"},
      {"molecule": "CC(=O)OC1CCCCC1C(C)(C)C", "note": "(stereo not given)", "activity change, negative = inhibition": "5.38%"},
      {"molecule": "CC1(C)[C@H]2CC[C@](C)(C2)[C@H]1O", "activity change, negative = inhibition": "-2.97%"},
      {"molecule": "CC(=O)C(C)O", "note": "(stereo not given)", "activity change, negative = inhibition": "-1.31%"},
      {"molecule": "C/C=C(\\C)C(=O)OCCc1ccccc1", "Potency": "27.3 µM (active)"},
      {"molecule": "CCOC(CN1CCN(CC(C)C(=O)c2ccccc2)CC1)c1ccccc1", "note": "(stereo not given)", "activity change, negative = inhibition": "1.54% [at 19 µM]"},
      {"molecule": "Cn1c(=O)c2[nH]c(Br)nc2n(C)c1=O", "activity change, negative = inhibition": "2.94% [at 42.5 µM]"},
      {"molecule": "Cc1ncc([N+](=O)[O-])n1CC(C)O", "note": "(stereo not given)", "activity change, negative = inhibition": "4.93% [at 42.5 µM]"},
      {"molecule": "CN(C)CC/C=C1/c2ccccc2COc2ccc(CC(=O)O)cc21", "activity change, negative = inhibition": "-15.8% [at 42.5 µM]"},
      {"molecule": "Cc1ccnc(N)c1", "activity change, negative = inhibition": "-1.77%"}
    ]}
  ]
}
